In test [1] the test system is Plasmodium falciparum Sir2 (PF13_0152, Sir2A). Kind of test: Plasmodium falciparum Sir2A binding compounds – biochemical, small-molecule microarray, 635 nm fluorescence, primary screen (AID 1098).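 Also: score merges spot fluorescence intensity with its signal-to-noise ratio.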 The settings on record: fluorescence 635 nm, higher = more signal.
Test [2] in a line: probe aDKK1 binding to arrayed compounds – biochemical, biotinylated probe, 635/667 nm fluorescence, primary screen (AID 1099).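 Also: score merges 667nm spot fluorescence with signal to noise across triplicate slides.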 The settings on record: small-molecule microarray, higher = more signal.
A short description of test [3]: probe aCHRDL2 binding to arrayed compounds – biochemical, biotinylated probe, 635/667 nm fluorescence, primary screen (AID 1100). The settings on record: small-molecule microarray, higher = more signal.
Test [4] in a line: change in splice reporter luminescence, either direction, cell-based, HEK293, spliceosome inhibition project, primary screen (AID 1101).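 Also: HEK293 cells carrying a splicing-competent luciferase reporter gene; test concentration not given here.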 The settings on record: HEK293 splicing luciferase reporter, 24 h, higher = more signal, called active from +8 up or from −8 down. (In a reporter assay the amount or activity of a reporter protein is the signal.)
The target in test [5] is Fibroblast growth factor 10 (Homo sapiens) (UniProt O15520). Kind of test: compounds binding fibroblast growth factor 10 – biochemical, small-molecule microarray, 635 nm fluorescence, primary screen (AID 1102). The settings on record: FGF10 binding, fluorescence 635 nm, higher = more signal.
Sequence of Fibroblast growth factor 10 (Homo sapiens) (O15520 whole entry, looked up): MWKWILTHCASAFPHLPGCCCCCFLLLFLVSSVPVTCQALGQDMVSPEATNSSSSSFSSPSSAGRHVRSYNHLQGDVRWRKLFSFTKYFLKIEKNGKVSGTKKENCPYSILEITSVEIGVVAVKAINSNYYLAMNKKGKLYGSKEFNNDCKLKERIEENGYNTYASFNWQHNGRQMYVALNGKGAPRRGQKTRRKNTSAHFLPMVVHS
For test [6], the system named is glycogen synthase kinase-3 (GSK3A per assay name; protocol says GSK3B). Kind of test: compounds binding glycogen synthase kinase-3 – biochemical, small-molecule microarray, 635 nm fluorescence, GSK3A, primary screen (AID 1103). Also: the record names both GSK3A and GSK3B. The settings on record: fluorescence 635 nm, higher = more signal.
Test [7] has as its target Epidermal growth factor receptor (Homo sapiens) (UniProt P00533). Kind of test: compounds binding epidermal growth factor receptor – biochemical, small-molecule microarray, 635 nm fluorescence, primary screen (AID 1104).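 Also: score merges 667 nm emission intensity with spot signal to noise over triplicate slides.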 To be noted: EGFR binding, higher = more signal.
Test [8] has as its target Follistatin-related protein 3 (Homo sapiens) (UniProt O95633). Kind of test: compounds binding follistatin-related protein 3 – biochemical, small-molecule microarray, 635 nm fluorescence, primary screen (AID 1105).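 Also: score merges emission near 667 nm and signal to noise per printed spot across three slides.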 The settings on record: FSTL3 binding, higher = more signal.
The target of test [9] is Dickkopf-related protein 1 (Homo sapiens) (UniProt O94907). Kind of test: small molecules binding DKK1 protein – biochemical, small-molecule microarray, 635 nm fluorescence scan, primary screen (AID 1106).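 Also: score merges emission near 667 nm with signal to noise over three replicate slides.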 To be noted: higher = more signal.
Sequence of Dickkopf-related protein 1 (Homo sapiens) (O94907 whole entry, looked up): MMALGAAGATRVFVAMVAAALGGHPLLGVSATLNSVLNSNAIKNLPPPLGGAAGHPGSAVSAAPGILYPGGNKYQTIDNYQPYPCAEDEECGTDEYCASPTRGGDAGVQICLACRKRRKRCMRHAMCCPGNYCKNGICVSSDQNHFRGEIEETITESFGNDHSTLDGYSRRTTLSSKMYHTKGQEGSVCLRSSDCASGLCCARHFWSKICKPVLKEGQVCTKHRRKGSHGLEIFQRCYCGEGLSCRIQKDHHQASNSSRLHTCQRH
In test [10] the test system is Inhibin beta A chain (activin A). Kind of test: small molecules binding activin A – biochemical, small-molecule microarray, 635 nm fluorescence scan, primary screen (AID 1107).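 Also: mouse activin A protein probed at 4.33 µg/mL on printed slides; score merges bound-protein fluorescence near 667 nm with spot signal-to-noise.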 The settings on record: INHBA, higher = more signal.
In test [11] the test system is Human papillomavirus type 1a protein E7 (residues 44-93). Kind of test: small molecules binding HPV E7 44-93 – biochemical, small-molecule microarray, residues 44-93, 635 nm fluorescence, primary screen (AID 1108).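 Also: E7 fragment applied at 1 µg/mL in TBST for 1 h at 4 C; score combines spot fluorescence with its signal to noise ratio.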 To be noted: fluorescence 635 nm, higher = more signal.
Test [12] can be described thus: hepatitis C replication reporter changes, two-sided – Huh7 cells, luciferase reporter, HCV replication inhibitor project, primary screen (AID 1109).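 Also: huh7 hepatoma cells harbouring a luciferase neomycin HCV replicon reporter; luciferase luminescence as measure of HCV replicon replication; test concentration not given here.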 The settings on record: Huh7 HCV replicon luciferase reporter, 48 h; higher = more signal.
Test [13] has as its target Left-right determination factor 2 (Homo sapiens) (UniProt O00292). Kind of test: small molecules binding LEFTY2 protein – biochemical, small-molecule microarray, 635 nm fluorescence scan, primary screen (AID 1110). The settings on record: higher = more signal.
The target of test [14] is Calmodulin-1 (Homo sapiens) (UniProt P0DP23). Kind of test: small molecules binding calmodulin-1 with EGTA – biochemical, small-molecule microarray, Cy5-labelled CALM1, profiling panel (AID 1111).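 Also: labelled calmodulin applied in Tris saline Tween buffer holding calcium plus EGTA and DTT.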 The settings on record: Cy5-CALM1 binding fluorescence, higher = more signal.
The target is the same in test [15]. Kind of test: small molecules binding Ca-loaded calmodulin-1 – biochemical, small-molecule microarray, Cy5-labelled CALM1, plus calcium, artefact control for SMM control-protein annotation, profiling panel (AID 1112).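 Also: score merges spot fluorescence with signal to noise from triplicate slides.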 The settings on record: Cy5-CALM1 binding fluorescence, higher = more signal.
Test [16] in a line: probe aWnt5a binding to arrayed compounds – biochemical, biotinylated probe, 635/667 nm fluorescence, primary screen (AID 1113).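 Also: score merges 667 nm fluorescence intensity with signal-to-noise per printed feature.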 The settings on record: small-molecule microarray, higher = more signal.
Test [17] is described as follows: probe aShh binding to arrayed compounds – biochemical, biotinylated probe, 635/667 nm fluorescence, primary screen (AID 1114).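 Also: probe is biotin-labelled aShh protein from a stem cell growth factor screen; measures binding of labelled protein to compounds printed on the slide; score merges feature fluorescence at 667 nm with signal-to-noise.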 The settings on record: small-molecule microarray, higher = more signal.
Test [18] in a line: probe aNog binding to arrayed compounds – biochemical, biotinylated probe, 635/667 nm fluorescence, primary screen (AID 1115).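 Also: probe is biotinylated aNog protein used at 0.15 µg/mL for 1 h at 4 C; z-score combines 667 nm fluorescence of each spot with its signal to noise.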 To be noted: small-molecule microarray, higher = more signal.
In test [19] the target is Torsin-1A-interacting protein 1 (Homo sapiens) (UniProt Q5JTV8). Kind of test: compound microarray binding of lysate hLAP1 – cell lysate, small-molecule microarray, COS7 lysate, 635/667 nm fluorescence, primary screen (AID 1116). To be noted: 635 nm fluorescence, higher = more signal.
Sequence of Torsin-1A-interacting protein 1 (Homo sapiens) (Q5JTV8 whole entry, looked up): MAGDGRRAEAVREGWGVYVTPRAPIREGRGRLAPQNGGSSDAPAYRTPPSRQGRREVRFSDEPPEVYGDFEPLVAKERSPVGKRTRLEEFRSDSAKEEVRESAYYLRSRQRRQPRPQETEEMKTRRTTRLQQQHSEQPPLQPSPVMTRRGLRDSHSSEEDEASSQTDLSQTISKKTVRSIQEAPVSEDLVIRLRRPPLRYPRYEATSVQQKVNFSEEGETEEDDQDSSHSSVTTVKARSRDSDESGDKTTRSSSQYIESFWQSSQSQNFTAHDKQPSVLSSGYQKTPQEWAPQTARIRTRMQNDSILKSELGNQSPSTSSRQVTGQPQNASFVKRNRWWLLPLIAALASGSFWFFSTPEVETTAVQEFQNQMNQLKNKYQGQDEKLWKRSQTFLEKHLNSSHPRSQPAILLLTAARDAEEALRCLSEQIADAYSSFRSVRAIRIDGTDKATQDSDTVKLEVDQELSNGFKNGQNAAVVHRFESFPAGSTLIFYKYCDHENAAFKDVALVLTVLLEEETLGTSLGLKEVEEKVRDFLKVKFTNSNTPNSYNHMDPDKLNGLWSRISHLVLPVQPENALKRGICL
For test [20], the target named is Alpha-bungarotoxin (Bungarus multicinctus) (UniProt P60615). Kind of test: compounds binding labelled alpha-BTX control protein – biochemical, small-molecule microarray, Alexa647 label, 635/667 nm fluorescence, artefact control for SMM control protein annotation, profiling panel (AID 1117). To be noted: alpha-BTX-A647 binding fluorescence, higher = more signal.
Sequence of Alpha-bungarotoxin (Bungarus multicinctus) (P60615 whole entry, looked up): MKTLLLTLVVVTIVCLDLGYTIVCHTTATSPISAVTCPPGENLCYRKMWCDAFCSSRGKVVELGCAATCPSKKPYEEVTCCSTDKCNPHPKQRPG

The structures appear in SMILES notation. Activity calls are given as the source filed them.

Sequence of Follistatin-related protein 3 (Homo sapiens) (O95633 whole entry, looked up): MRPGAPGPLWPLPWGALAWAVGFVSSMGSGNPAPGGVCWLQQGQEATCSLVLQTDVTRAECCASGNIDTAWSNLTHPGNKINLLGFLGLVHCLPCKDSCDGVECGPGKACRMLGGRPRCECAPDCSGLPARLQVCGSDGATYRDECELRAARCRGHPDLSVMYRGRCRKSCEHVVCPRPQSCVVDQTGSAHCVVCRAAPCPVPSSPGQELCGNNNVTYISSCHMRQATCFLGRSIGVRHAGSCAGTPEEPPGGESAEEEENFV
Sequence of Left-right determination factor 2 (Homo sapiens) (O00292 whole entry, looked up): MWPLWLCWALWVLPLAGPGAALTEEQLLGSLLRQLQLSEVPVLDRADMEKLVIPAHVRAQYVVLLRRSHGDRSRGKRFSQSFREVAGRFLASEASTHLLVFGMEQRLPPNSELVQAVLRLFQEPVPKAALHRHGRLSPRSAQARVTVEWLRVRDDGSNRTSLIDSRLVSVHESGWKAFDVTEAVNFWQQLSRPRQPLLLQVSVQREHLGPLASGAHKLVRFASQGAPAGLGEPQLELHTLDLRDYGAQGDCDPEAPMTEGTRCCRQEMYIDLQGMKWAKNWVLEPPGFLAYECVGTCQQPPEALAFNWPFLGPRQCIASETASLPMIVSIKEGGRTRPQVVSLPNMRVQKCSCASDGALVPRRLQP
Sequence of Epidermal growth factor receptor (Homo sapiens) (P00533 whole entry, looked up): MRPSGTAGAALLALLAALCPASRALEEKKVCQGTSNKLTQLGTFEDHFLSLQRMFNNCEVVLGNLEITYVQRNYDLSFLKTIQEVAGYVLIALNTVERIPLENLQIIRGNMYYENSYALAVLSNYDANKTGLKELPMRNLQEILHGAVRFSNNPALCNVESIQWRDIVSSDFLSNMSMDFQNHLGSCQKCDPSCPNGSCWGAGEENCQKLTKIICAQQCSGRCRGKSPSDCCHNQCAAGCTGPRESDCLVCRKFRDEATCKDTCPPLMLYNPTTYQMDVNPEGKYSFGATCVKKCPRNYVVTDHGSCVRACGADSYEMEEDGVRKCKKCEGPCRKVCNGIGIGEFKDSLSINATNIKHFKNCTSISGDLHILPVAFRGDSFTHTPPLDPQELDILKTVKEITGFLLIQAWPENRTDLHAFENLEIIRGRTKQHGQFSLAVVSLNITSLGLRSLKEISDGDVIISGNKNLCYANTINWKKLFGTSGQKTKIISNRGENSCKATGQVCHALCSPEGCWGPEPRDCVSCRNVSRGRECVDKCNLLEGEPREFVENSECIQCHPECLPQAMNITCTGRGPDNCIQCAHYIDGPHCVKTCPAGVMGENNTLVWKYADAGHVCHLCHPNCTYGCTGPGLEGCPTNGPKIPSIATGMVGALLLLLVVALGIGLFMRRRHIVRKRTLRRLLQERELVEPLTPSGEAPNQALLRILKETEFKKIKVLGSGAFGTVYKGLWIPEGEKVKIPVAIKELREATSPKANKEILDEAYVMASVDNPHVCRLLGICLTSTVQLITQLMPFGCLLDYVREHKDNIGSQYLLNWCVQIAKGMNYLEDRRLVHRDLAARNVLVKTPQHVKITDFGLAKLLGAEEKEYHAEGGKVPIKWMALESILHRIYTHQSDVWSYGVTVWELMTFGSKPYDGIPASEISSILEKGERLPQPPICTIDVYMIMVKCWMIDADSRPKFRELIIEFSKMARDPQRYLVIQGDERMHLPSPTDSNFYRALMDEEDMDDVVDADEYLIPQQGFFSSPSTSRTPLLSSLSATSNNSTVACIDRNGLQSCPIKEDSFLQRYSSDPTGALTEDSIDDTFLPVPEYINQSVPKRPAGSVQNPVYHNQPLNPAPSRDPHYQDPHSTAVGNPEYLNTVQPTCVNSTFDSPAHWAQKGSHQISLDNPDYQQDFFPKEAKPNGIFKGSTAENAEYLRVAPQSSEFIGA

Turning to `COCCOC(=O)N1C(=O)[C@@]2(c3cc(C#CCC(C(=O)OC)C(=O)OC)ccc31)[C@H](c1ccc(OCCO)cc1)N1[C@H](c3ccccc3)[C@H](c3ccccc3)OC(=O)[C@H]1[C@@H]2C(=O)Nc1nc2ccccc2s1`, the composite z-score was 1.02 in test [1]; 0.0317 in [2]; -0.108 in test [3]; 0.84 in [5]; 1.06 in test [6]; 0.292 in test [7]. In addition, the composite z-score in test [8] was determined as 1.08; in test [9] it was 0.279; in test [10], 0.495; in test [11] it was 1.16; in [13] it was 0.423; in test [14], 1.05. The composite z-score in [15] was -0.0309; in [16] it was -0.0202; in test [17] it was -0.0793; in [18], -0.114; in test [19] it was 0.743; in [20] it was 1.06. Moreover, the z-score in test [4] is 0.907 (inactive); in [12], -2.06.
On to `COCCOC(=O)N1C(=O)[C@@]2(c3cc(C#CCNC(N)=O)ccc31)[C@H](c1ccc(O)cc1)N1[C@H](c3ccccc3)[C@H](c3ccccc3)OC(=O)[C@H]1[C@@H]2C(=O)N1CCN(c2ncccn2)CC1`, for which the composite z-score worked out at 1.55 in test [1]; 0.607 in test [2]; 0.762 in test [3]; 0.811 in [5]; 0.907 in [6]; 0.279 in [7]. Moreover, the composite z-score in test [8] was determined as 0.751; in test [9], 0.0805; in [10] it was 0.311; in test [11], 0.855; in [13], 0.315; in test [14], 2.03. Also, the composite z-score in test [15] is 0.762; in [16], -0.219; in test [17] it was 1.78; in [18], -0.48; in test [19] it was 1.82; in test [20], 1.52. The results for the z-score in [4] and in test [12] were 0.41 (inactive) and -1.3, respectively.
Regarding `O=C1O[C@H](c2ccccc2)[C@H](c2ccccc2)N2[C@H]1[C@@H](C(=O)N1CCCCCCC1)[C@]1(C(=O)Nc3ccc(C#CC4(O)CCCCCC4)cc31)[C@H]2c1ccccc1OCCO`, the composite z-score in test [1] amounted to 2.09; in test [2], 3.17; in test [3], 1.7; in test [5], 1.56; in [6], 1.48; in test [7] it was 1.96. The composite z-score in test [8] came out at 1.77; in [9], 2.77; in test [10], 1.69; in test [11] it was 1.59; in test [13], 1.78; in [14] it was 3.09. For the same compound, the composite z-score in test [15] was determined as 1.81; in [16] it was 1.53; in test [17] it was 1.92; in test [18], 3.25; in test [19], 5.71; in [20] it was 4.23. For the same compound, the z-score is -0.0867 (inactive) in test [4] and -1.88 in test [12].
Consider `CCN(CC)c1ccc(N2CC=CC34O[C@@H]5/C=C\CCC(C)OC(=O)C5[C@H]3C(=O)N(C(C)CO)[C@@H]4C2=O)cc1` (stereo not given in full), for which the composite z-score in [1] was -0.516; in test [2], -0.47; in [3] it was -0.514; in test [5], -0.408; in test [6], -0.189; in test [7] it was -0.455. In addition, the composite z-score was -0.159 in test [8]; 0.492 in [9]; 1.5 in test [10]; -0.344 in [11]; -0.292 in test [13]; -0.847 in test [14]. Further, the composite z-score in test [15] was -1.66; in test [16] it was -0.0346; in test [17], -0.0709; in [18] it was -0.318; in test [19], 0.187; in [20] it was -1.04. The z-score is 0.0828 (inactive) in test [4] and 0.0645 in test [12].
Take `CCCCNC(=O)c1ccc(C#C[Si](C(C)C)(C(C)C)C(C)C)c(OC(C)=O)c1`: the composite z-score in test [1] was 0.28; in [2] it was -0.0188; in test [3], -0.539; in test [5] it was 0.832; in [6] it was 0.807; in test [7], 1.36. Further, the composite z-score in [8] was 1.49; in test [9], 0.784; in test [10], 1.59; in [11] it was 1.09; in [13], 0.785; in [14], 0.367. Moreover, the composite z-score in test [15] is -0.48; in test [16], -0.0977; in test [17] it was -0.2; in [18], -0.216; in [19], 0.15; in test [20], 2.24. Further, the z-score in test [4] was -0.831 (inactive); in test [12] it was -1.13.
